The source made the active and inactive calls.

A short description of assay [1]: E. coli DRC41 culture turbidity changes, primary screen, E. coli filamentation inducer project, strain DRC41, OD650, 48 h (AID 1152).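 Note: E. coli MC1000 strain DRC41 lacking acrAB efflux pump and sulA.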 To be noted: E. coli DRC41 (acrAB sulA), higher = more signal, called active from +8 up or from −8 down.
Assay [2] is described as follows: small-molecule binders of probe aLefty1, primary screen, biochemical, small-molecule microarray, 635/667 nm fluorescence (AID 1153).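 Note: score merges spot fluorescence with signal-to-noise ratio from the scanned slide images.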 To be noted: higher = more signal.
The nature of assay [3]: PSAC antagonists in infected red cells, primary screen, cell-based, P. falciparum Indochina, OD700, 1 h (AID 1154). The settings on record: P. falciparum Indochina infected RBC osmotic lysis, higher = more signal, called active from +8 up or from −8 down.
Assay [4] is described as follows: PSAC antagonists in infected red cells, primary screen, cell-based, P. falciparum Indochina, OD700, 2 h (AID 1155).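 Note: lysis reports solute entry through the parasite surface anion channel PSAC; channel blockers reduce lysis of infected cells.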 The settings on record: P. falciparum Indochina infected erythrocytes, osmotic lysis OD700; higher = more signal, called active from +8 up or from −8 down.
A short description of assay [5]: osmotic lysis modulators in infected erythrocytes, primary screen, PSAC antagonist project, cell-based, P. falciparum Indochina, OD700, 3 h (AID 1156). To be noted: higher = more signal, called active from +8 up or from −8 down.
Assay [6] is described as follows: PSAC antagonists in infected red cells, primary screen, cell-based, P. falciparum Indochina, OD700, 18 h (AID 1157). The settings on record: P. falciparum Indochina infected erythrocytes, osmotic lysis OD700, 18 h; higher = more signal, called active from +8 up or from −8 down.
A short description of assay [7]: modulators of S6 phosphorylation in cells, primary screen, cell-based, A549, cytoblot, luminescence, serum-stimulated (AID 1158).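 Note: serum-stimulated A549 lung adenocarcinoma cells; signal is phosphorylated S6 detected by cytoblot immunostaining with HRP secondary.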 The settings on record: A549 phospho-S6 cytoblot, 5 h, higher = more signal.
The target in assay [8] is NADPH oxidase 2 (Homo sapiens) (UniProt P04839). Nature of the assay: NOX2-dependent H2O2 signal modulators, primary screen, NOX inhibitor project, cell-based, HEK293-NOX2, PMA-stimulated, Amplex Red fluorescence (AID 1159). Note: test concentration not given here. To be noted: 45 min, higher = more signal, called active from +8 up or from −8 down.
Assay [9] concerns the target NADPH oxidase 4 (Homo sapiens) (UniProt Q9NPH5). Nature of the assay: NOX4-dependent H2O2 signal modulators, primary screen, NOX inhibitor project, cell-based, HEK293-NOX4, tetracycline-induced, Amplex Red fluorescence (AID 1160). To be noted: 45 min, higher = more signal, called active from +8 up or from −8 down.
In assay [10] the target is NADPH oxidase 5 (Homo sapiens) (UniProt Q96PH1). The assay is described as follows: NOX5-dependent H2O2 signal modulators, primary screen, NOX inhibitor project, cell-based, HEK293-NOX5, Amplex Red fluorescence (AID 1161). To be noted: HEK293-NOX5, ionomycin, 45 min, higher = more signal.
Chain of NADPH oxidase 5 (Homo sapiens) (Q96PH1 whole entry, looked up): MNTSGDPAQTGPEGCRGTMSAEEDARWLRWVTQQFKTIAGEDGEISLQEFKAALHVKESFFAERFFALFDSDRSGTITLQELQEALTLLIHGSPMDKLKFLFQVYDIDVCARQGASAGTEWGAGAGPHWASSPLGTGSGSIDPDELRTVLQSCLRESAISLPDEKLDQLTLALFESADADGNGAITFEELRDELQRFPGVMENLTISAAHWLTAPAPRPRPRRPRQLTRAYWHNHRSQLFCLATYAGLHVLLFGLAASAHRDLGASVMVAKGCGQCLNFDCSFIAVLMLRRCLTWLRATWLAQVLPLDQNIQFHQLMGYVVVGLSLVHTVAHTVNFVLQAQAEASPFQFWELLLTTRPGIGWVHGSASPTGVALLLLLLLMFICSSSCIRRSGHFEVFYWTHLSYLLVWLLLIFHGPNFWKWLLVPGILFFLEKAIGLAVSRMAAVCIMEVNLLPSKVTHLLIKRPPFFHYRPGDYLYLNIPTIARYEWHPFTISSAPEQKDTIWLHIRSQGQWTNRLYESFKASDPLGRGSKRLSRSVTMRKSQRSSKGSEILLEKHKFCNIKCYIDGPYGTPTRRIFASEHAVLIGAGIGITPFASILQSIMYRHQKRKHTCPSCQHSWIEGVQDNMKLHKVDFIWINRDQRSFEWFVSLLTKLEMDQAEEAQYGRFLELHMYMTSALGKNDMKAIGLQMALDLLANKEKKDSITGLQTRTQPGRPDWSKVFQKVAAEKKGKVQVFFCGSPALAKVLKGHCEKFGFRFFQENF

Chain of NADPH oxidase 2 (Homo sapiens) (P04839 whole entry, looked up): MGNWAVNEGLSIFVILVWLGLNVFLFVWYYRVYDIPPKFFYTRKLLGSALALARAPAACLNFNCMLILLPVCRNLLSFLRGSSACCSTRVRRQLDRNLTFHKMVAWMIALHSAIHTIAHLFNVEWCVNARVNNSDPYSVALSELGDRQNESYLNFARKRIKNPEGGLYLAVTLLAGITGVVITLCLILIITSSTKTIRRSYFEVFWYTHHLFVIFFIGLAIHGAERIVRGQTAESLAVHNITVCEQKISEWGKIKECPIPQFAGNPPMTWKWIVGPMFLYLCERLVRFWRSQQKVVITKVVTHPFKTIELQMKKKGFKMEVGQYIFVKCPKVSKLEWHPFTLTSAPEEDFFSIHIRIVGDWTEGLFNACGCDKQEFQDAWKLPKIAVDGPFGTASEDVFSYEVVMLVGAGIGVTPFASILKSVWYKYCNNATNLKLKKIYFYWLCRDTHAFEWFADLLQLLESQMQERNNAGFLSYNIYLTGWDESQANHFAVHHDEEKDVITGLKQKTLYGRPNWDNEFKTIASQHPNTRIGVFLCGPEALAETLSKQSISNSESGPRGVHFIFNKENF
Chain of NADPH oxidase 4 (Homo sapiens) (Q9NPH5 whole entry, looked up): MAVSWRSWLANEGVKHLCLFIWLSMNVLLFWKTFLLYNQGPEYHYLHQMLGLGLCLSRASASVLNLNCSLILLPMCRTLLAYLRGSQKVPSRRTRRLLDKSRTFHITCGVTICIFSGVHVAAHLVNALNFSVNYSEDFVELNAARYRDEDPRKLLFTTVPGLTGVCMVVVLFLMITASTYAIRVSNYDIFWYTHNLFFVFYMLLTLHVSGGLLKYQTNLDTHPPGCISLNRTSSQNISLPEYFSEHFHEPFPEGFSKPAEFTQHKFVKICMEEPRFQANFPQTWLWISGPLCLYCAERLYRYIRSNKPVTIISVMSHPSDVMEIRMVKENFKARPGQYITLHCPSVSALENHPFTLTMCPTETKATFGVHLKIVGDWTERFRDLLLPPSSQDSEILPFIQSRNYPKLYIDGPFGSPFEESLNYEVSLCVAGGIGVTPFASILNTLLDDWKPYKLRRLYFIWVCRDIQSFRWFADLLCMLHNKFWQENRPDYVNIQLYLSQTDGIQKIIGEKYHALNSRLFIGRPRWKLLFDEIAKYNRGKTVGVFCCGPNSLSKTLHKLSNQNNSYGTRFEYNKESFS

Take `C=CCOC(=O)[C@H]1[C@@H]2C(=O)O[C@@H](c3ccccc3)[C@@H](c3ccccc3)N2[C@@H](c2ccc(OCCOC(=O)[C@@H]3C[C@@H]4C(=O)N5CCC[C@H]5C(=O)N4[C@@H]3c3cccc(OCCO)c3)cc2)[C@]12C(=O)Nc1ccc(I)cc12`: the z-score in assay [1] is -0.811 (inactive); in assay [3] it was 4.52 (inactive); in assay [4] it was 2.5 (inactive); in assay [5] it was 1.25 (inactive); in [6], 1.5 (inactive); in assay [7], -0.679. Further, the values for the z-score in assay [8], in assay [9] and in assay [10] were 1.86 (inactive), 0.833 (inactive) and 1.49, respectively. The composite z-score in assay [2] was 1.53.
`CCN(CC)c1ccc(N2CC=CC34O[C@@H]5C=CCOC(=O)[C@@H]5[C@H]3C(=O)N(CCCCCCO)[C@@H]4C2=O)cc1` (stereo not given in full): the z-score in assay [1] is 2.74 (inactive); in assay [3], 2.21 (inactive); in [4] it was 0.184 (inactive); in assay [5], 0.404 (inactive); in assay [6], -0.313 (inactive); in assay [7] it was 0.411. In addition, the z-score is -0.262 (inactive) in assay [8], 0.301 (inactive) in assay [9] and 1.17 in assay [10]. In assay [2], this molecule displayed a composite z-score of 0.176.
With `COc1ccc([Si](C)(C)[C@@H]2[C@@H](CC(=O)N3Cc4ccccc4C[C@H]3CO)O[C@]3(C(=O)N(Cc4cccc(N5CCC5=O)c4)c4ccccc43)[C@H]2C)cc1`, the z-score is -0.879 (inactive) in assay [1]; 2.84 (inactive) in assay [3]; 1.09 (inactive) in assay [4]; -0.2 (inactive) in [5]; 0.917 (inactive) in [6]; 0.275 in assay [7]. For the same molecule, the results for the z-score in assay [8], in assay [9] and in [10] were -0.355 (inactive), 0.912 (inactive) and 2.11, respectively. The molecule further showed a composite z-score in assay [2] of 0.199.
For `COc1cc(OC)c(C(O)C2C=CC3C(=O)NC(=O)C3N2Nc2ccccn2)cc1Br` (stereo not given), the z-score is -0.718 (inactive) in [1]; 1.54 (inactive) in assay [3]; 0.783 (inactive) in assay [4]; 0.332 (inactive) in assay [5]; 0.876 (inactive) in assay [6]; -0.732 in assay [7]. Besides, the z-score in [8] was -0.0691 (inactive); in assay [9], -2.81 (inactive); in [10] it was -2.05. In [2], this molecule came in with a composite z-score of -0.172.
As for `[N-]=[N+]=Nc1ccccc1[C@H]1OC(c2ccc(OCCCO)cc2)=N[C@@]1(CCS(=O)(=O)c1ccccc1)C(=O)NCc1ccccc1`, the z-score in [1] is -0.795 (inactive); in assay [3], 28.1 (active); in [4] it was 27.8 (active); in assay [5], 1.64 (inactive); in assay [6], 1.92 (inactive); in [7] it was -0.234. In addition, the z-score in assay [8] is 0.443 (inactive); in assay [9] it was 0.184 (inactive); in assay [10], -0.852. This molecule also displayed a composite z-score in [2] of 0.373.
As for `CC(c1ccccc1)C(O)C1C=CC2C(=O)N(C)C(=O)C2N1NC(=O)OC(C)(C)C` (stereo not given), the z-score in assay [1] is -0.288 (inactive); in [3] it was 0.667 (inactive); in assay [4], 0.871 (inactive); in assay [5], -0.344 (inactive); in assay [6], 0.508 (inactive); in assay [7], -0.683. For the same molecule, the z-score in [8] was -0.326 (inactive); in assay [9], -0.289 (inactive); in assay [10] it was -1.2. This molecule had a composite z-score in assay [2] of 0.839.
For `O=C1NC(=O)C2C1C=CC(C(O)c1ccc(I)cc1)N2Nc1ccccn1` (stereo not given), the z-score in assay [1] was -1.29 (inactive); in [3], 1.41 (inactive); in [4] it was 0.698 (inactive); in [5] it was 0.0388 (inactive); in assay [6], 0.729 (inactive); in assay [7], -0.779. The z-score in [8] was -1.16 (inactive); in [9], -2.82 (inactive); in assay [10] it was -2.2. This molecule registered a composite z-score in assay [2] of 0.0701.
On to `CN(C)CCCC[C@@H]1NC(=O)[C@H]2C[C@@H](C(=O)NCCCCCN)[C@@H](c3cccc(OCCO)c3)N2C1=O`, for which the z-score in assay [1] was 0.675 (inactive); in assay [3], 1.9 (inactive); in assay [4], 0.112 (inactive); in assay [5], -1.16 (inactive); in assay [6], 0.129 (inactive); in assay [7] it was 0.204. In addition, the z-score is 0.653 (inactive) in assay [8], 0.222 (inactive) in [9] and 1.52 in assay [10]. In [2], this molecule displayed a composite z-score of 1.28.
On to `CCCCN1CC=CC23O[C@@H]4C=CCOC(=O)[C@@H]4[C@H]2C(=O)N(CCCCCCO)[C@@H]3C1=O` (stereo not given in full), for which the z-score in [1] was -0.413 (inactive); in assay [3] it was 2.08 (inactive); in assay [4], 0.393 (inactive); in assay [5] it was 1.09 (inactive); in assay [6], 0.405 (inactive); in [7], 0.133. In addition, the z-score was 1.09 (inactive) in [8], -0.282 (inactive) in [9] and 1.63 in [10]. The composite z-score in assay [2] was -0.195.
With `COCCCNC(=O)[C@@]1(CCS(=O)(=O)c2ccccc2)N=C(c2ccc(OCCCO)cc2)O[C@H]1c1ccccc1N=[N+]=[N-]`, the z-score in assay [1] was 1.12 (inactive); in assay [3] it was 29.4 (active); in [4], 21 (active); in [5], 1.28 (inactive); in assay [6] it was 0.425 (inactive); in assay [7], 1.62. The results for the z-score in [8], in assay [9] and in [10] were -5.07 (inactive), -2.78 (inactive) and -2.11, respectively. In addition, the composite z-score in assay [2] turned out to be 0.517.
As for `O=C1[C@H]2C=C(Br)[C@H](C[C@@H]2OCCCCCCO)[C@@]12CO2`, the z-score in assay [1] was -1.69 (inactive); in [3] it was 1.53 (inactive); in assay [4] it was 0.318 (inactive); in assay [5], 1.2 (inactive); in assay [6] it was 0.501 (inactive); in [7], -0.276. The z-score in [8] was 0.486 (inactive); in assay [9], 0.633 (inactive); in assay [10], -0.292. This molecule had a composite z-score in [2] of -0.101.
`COc1ccc(CCNC(=O)[C@@]2(C)c3ccccc3C(=O)N(c3ccc(C)cn3)[C@H]2c2ccc(CO)cc2)cc1`: the z-score was -0.246 (inactive) in assay [1]; 2.01 (inactive) in assay [3]; -0.1 (inactive) in assay [4]; 0.825 (inactive) in assay [5]; 0.156 (inactive) in assay [6]; -0.0316 in assay [7]. Besides, the z-score was -0.911 (inactive) in assay [8], -0.78 (inactive) in assay [9] and -1.81 in assay [10]. Moreover, the composite z-score in [2] is -0.0378.
Regarding `COCCOC(=O)N1C(=O)[C@@]2(c3cc(C#CC4=CCCCC4)ccc31)[C@H](c1ccc(OCCO)cc1)N1[C@H](c3ccccc3)[C@H](c3ccccc3)OC(=O)[C@H]1[C@@H]2C(=O)N1CCc2cc(OC)c(OC)cc2C1`, the z-score in assay [1] is 1.8 (inactive); in assay [3], 3.15 (inactive); in assay [4], 2.02 (inactive); in assay [5], 0.817 (inactive); in assay [6], 1.13 (inactive); in assay [7], 0.0337. Moreover, the figures for the z-score in assay [8], in [9] and in assay [10] were 0.711 (inactive), 0.842 (inactive) and 1.43, respectively. In addition, the composite z-score in assay [2] worked out at 0.26.

These data come from PubChem BioAssay.
